Laboratory results: PubChem BioAssay
For some assays here: Measured potencies and affinities stand elsewhere. The source made the active and inactive calls. Unless noted, how the calls were made is not given here.

Experiments:
[1] = antimalarial activity against Dd2 strain (AID 2302;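 active means growth inhibition above 50% at the single 2 µM test dose, taken to imply half-maximal potency below 2 µM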;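 further: 0% = DMSO untreated growth and 100% = chloroquine plus artemisinin killed control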); conditions: P. falciparum Dd2 in RBCs, LDH growth readout, 72 h; at 2 µM; stronger effect = higher value
[2] = human hepatoma cell viability loss – ATP luminescence, cytotoxicity control for P. falciparum antimalarial project, primary screen (AID 2303;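 active means inhibition above 50%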;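 further: 0% = DMSO wells and 100% = digitonin-killed cells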); conditions: HepG2 viability, 24-48 h, at 10 µM, stronger effect = higher value
[3] = biological target: L-lactate dehydrogenase (Plasmodium falciparum (isolate CDC / Honduras)) (UniProt Q27743); experiment: PfLDH activity inhibition – cell lysate, 3D7 strain, counter-screen for P. falciparum growth inhibition project (AID 2304);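 further: 0% = vehicle and 100% = reference inhibitor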; conditions: P. falciparum 3D7 crude extract, LDH APAD/NBT absorbance; at 2 µM; stronger effect = higher value
Chain of L-lactate dehydrogenase (Plasmodium falciparum (isolate CDC / Honduras)) (Q27743 whole entry, looked up): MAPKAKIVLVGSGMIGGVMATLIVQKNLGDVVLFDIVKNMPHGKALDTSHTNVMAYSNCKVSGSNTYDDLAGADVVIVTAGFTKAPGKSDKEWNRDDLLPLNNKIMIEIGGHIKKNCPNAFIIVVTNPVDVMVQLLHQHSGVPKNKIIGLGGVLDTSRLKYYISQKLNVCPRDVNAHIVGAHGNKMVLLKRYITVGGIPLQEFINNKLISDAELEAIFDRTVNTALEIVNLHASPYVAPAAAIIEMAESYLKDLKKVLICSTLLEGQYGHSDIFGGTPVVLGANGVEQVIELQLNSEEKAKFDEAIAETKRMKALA

[4] = inhibition of 3D7 malaria parasite growth – strain 3D7 (AID 2306);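 further: 0% = DMSO wells and 100% = chloroquine plus artemisinin control wells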; conditions: P. falciparum 3D7 erythrocytic growth, LDH absorbance, 72 h; at 2 µM; stronger effect = higher value
[5] = biological target: Calcium-dependent protein kinase 1 (Plasmodium falciparum (isolate 3D7)) (UniProt P62344); experiment: PfCDPK1 kinase inhibitors, biochemical, TCAMS library (AID 1159585; cut-off not given, nearly all actives have IC50 up to about 0.98 µM;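 further: inhibitors leave more ATP so luminescence rises with inhibition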); conditions: recombinant PfCDPK1, Kinase-Glo ATP depletion luminescence
Chain of Calcium-dependent protein kinase 1 (Plasmodium falciparum (isolate 3D7)) (P62344 whole entry, looked up): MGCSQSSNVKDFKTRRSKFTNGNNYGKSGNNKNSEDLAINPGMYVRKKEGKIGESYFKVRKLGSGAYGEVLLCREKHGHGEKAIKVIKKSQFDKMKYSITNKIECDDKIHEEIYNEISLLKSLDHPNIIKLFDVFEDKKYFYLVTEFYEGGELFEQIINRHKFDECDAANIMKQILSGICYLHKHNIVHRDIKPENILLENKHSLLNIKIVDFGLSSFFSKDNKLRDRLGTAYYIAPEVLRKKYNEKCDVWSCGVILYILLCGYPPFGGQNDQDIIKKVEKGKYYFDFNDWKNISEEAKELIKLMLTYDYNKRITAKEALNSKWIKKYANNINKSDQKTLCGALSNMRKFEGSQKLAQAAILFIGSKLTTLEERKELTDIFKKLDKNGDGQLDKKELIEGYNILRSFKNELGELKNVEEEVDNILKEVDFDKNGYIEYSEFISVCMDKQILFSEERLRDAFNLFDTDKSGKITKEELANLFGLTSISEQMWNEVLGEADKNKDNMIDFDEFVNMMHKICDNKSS

[6] = biological target: Plasmodium falciparum protein kinase 6 (PK6, PF3D7_1337100) (UniProt Q8IDW1); experiment: PfPK6 kinase inhibitors, biochemical, TCAMS library (AID 1159586); conditions: recombinant PfPK6, Kinase-Glo ATP depletion luminescence
Chain of Plasmodium falciparum protein kinase 6 (PK6, PF3D7_1337100) (Q8IDW1 1-305): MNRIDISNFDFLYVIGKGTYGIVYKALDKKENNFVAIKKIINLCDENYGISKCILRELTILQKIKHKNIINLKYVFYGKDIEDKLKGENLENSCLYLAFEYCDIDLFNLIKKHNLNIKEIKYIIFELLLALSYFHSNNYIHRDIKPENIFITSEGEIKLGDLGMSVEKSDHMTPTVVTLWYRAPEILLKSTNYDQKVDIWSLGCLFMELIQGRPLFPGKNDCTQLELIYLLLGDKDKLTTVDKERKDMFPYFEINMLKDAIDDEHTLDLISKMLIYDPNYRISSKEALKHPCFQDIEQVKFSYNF

[7] = biological target: Protein kinase 7 (PK7), Plasmodium falciparum 3D7 (PF3D7_0213400) (UniProt Q7YTF7); experiment: inhibition of Plasmodium PK7 catalytic activity – biochemical, TCAMS antimalarial set, Kinase-Glo luminescence (AID 1159587); conditions: recombinant PfPK7, Kinase-Glo ATP depletion luminescence
Chain of Protein kinase 7 (PK7), Plasmodium falciparum 3D7 (PF3D7_0213400) (Q7YTF7 1-343): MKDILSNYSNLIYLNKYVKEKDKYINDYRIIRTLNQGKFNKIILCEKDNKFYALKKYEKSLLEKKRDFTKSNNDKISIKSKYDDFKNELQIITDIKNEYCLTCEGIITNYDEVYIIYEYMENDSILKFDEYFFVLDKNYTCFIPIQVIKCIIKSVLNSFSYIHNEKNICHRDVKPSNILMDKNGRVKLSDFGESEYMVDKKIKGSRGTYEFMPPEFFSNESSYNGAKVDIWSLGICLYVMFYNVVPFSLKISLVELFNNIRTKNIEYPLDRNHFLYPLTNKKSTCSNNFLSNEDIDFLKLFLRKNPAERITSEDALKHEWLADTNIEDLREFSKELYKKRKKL

[8] = biological target: Calcium-dependent protein kinase 4 (Plasmodium falciparum (isolate 3D7)) (UniProt Q8IBS5); experiment: PfCDPK4 kinase inhibitors, biochemical, TCAMS library (AID 1159588; cut-off not given, nearly all actives have IC50 up to about 0.91 µM); conditions: recombinant PfCDPK4, Kinase-Glo ATP depletion luminescence
Chain of Calcium-dependent protein kinase 4 (Plasmodium falciparum (isolate 3D7)) (Q8IBS5 whole entry, looked up): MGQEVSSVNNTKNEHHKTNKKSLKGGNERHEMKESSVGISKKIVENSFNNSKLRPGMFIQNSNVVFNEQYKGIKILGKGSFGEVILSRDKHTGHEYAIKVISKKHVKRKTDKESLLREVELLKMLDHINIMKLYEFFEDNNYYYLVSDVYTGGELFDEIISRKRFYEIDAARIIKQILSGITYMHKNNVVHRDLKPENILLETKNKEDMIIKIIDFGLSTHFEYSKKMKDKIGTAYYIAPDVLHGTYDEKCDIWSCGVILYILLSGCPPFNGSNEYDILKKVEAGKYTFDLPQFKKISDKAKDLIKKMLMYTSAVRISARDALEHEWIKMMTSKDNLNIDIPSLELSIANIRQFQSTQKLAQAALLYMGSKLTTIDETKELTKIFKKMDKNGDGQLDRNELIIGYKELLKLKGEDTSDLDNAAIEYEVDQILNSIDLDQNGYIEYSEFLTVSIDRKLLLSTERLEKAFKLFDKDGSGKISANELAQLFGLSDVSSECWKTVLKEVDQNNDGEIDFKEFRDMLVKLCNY

CN1CCC(C(=O)Nc2cccc(-c3ccc(-c4nc5ccc(F)cc5[nH]4)cc3)c2)CC1
inactive: inhibition [2] 12% | inhibition [3] 3% | outcome [5] | outcome [6] | outcome [7] | outcome [8]
active: growth inhibition [1] 51% | growth inhibition [4] 100%

Cc1cccc2[nH]c(-c3cccc(-c4ccc(NC(=O)Cc5ccccn5)cc4)c3)nc12
inactive: inhibition [2] 25% | inhibition [3] 3% | outcome [5] | outcome [6] | outcome [7] | outcome [8]
active: growth inhibition [1] 57% | growth inhibition [4] 94%

COc1ccc(Cc2cnc3nc(N)nc(N)c3c2C)cc1
active: growth inhibition [1] 96% | inhibition [2] 65% | growth inhibition [4] 90%
inactive: inhibition [3] -2% | outcome [5] | outcome [6] | outcome [7] | outcome [8]

COc1ccc2nccc([C@@H](O)CN3CCC(NC(=O)c4ccc(Cl)c(Cl)c4)CC3)c2c1
active: growth inhibition [1] 57% | growth inhibition [4] 96%
inactive: inhibition [2] 21% | inhibition [3] -5% | outcome [5] | outcome [6] | outcome [7] | outcome [8]

COc1c(C2CCN(CCCCNC(=O)c3cc(-c4ccc(Cl)cc4)[nH]c3C)CC2)ccc2c1CCCC2
inactive: inhibition [3] -6% | outcome [5] | outcome [6] | outcome [7] | outcome [8]
active: growth inhibition [1] 91% | inhibition [2] 53% | growth inhibition [4] 100%

CC(=O)Oc1ccc(C(=O)Oc2ccccc2C#CC#N)cc1OC(C)=O
inactive: inhibition [2] 23% | inhibition [3] -1% | outcome [5] | outcome [6] | outcome [7] | outcome [8]
active: growth inhibition [1] 61% | growth inhibition [4] 93%

CS(=O)(=O)CCNCc1ccc(-c2ccc3c(Nc4ccc(Oc5ccccn5)cc4)ccnc3c2)o1
active: growth inhibition [1] 99% | growth inhibition [4] 100%
inactive: inhibition [2] 0% | inhibition [3] -7% | outcome [5] | outcome [6] | outcome [7] | outcome [8]

Cc1ccc(CN2CCC(Oc3cccc(NC(=O)c4ccc(C(F)(F)F)cc4)c3)CC2)cc1
inactive: growth inhibition [1] 15% | inhibition [2] 37% | inhibition [3] -1% | outcome [5] | outcome [6] | outcome [7] | outcome [8]
active: growth inhibition [4] 92%

COc1ccc2ccccc2c1C=NNc1ccnc2ccc(F)cc12
inactive: growth inhibition [1] 10% | inhibition [2] 11% | inhibition [3] -2% | outcome [5] | outcome [6] | outcome [7] | outcome [8]
active: growth inhibition [4] 87%

CCC(C)c1cccc(C(C)CC)c1OCCCON1C(N)=NC(N)=NC1(C)C (stereo not given)
active: growth inhibition [1] 98% | inhibition [2] 51% | growth inhibition [4] 91%
inactive: inhibition [3] -4% | outcome [5] | outcome [6] | outcome [7] | outcome [8]

CCOC(=O)c1cc(C(=O)NCCCCN2CCC(c3ccc4c(c3OC)CCCC4)CC2)ccc1-c1ccc(C(F)(F)F)cc1
active: growth inhibition [1] 60% | inhibition [2] 100% | growth inhibition [4] 101%
inactive: inhibition [3] -3% | outcome [5] | outcome [6] | outcome [7] | outcome [8]

CCCn1cnc2cc(C(=O)Nc3ccc(-c4cccc(CN(C)C)c4)cc3)ccc2c1=O
active: growth inhibition [4] 95%
inactive: growth inhibition [1] 6% | inhibition [2] 26% | inhibition [3] -6% | outcome [5] | outcome [6] | outcome [7] | outcome [8]

CCCCCCN1CCCN(Cc2ccc(C(=O)Nc3ccc(C(C)(C)C)cc3)cc2)CC1
inactive: growth inhibition [1] 32% | inhibition [3] -3% | outcome [5] | outcome [6] | outcome [7] | outcome [8]
active: inhibition [2] 53% | growth inhibition [4] 100%

O=C(Nc1cccc(-c2ccc(-c3nc4ccc(F)cc4[nH]3)cc2)c1)c1csnn1
inactive: growth inhibition [1] 31% | inhibition [2] 22% | inhibition [3] 0% | outcome [5] | outcome [6] | outcome [7] | outcome [8]
active: growth inhibition [4] 94%

O=C(/C=C/c1ccc(C(F)(F)F)cc1)NCCCCCN1CCCN(C(=O)Nc2ccc(F)c(Cl)c2)CC1
active: growth inhibition [4] 101%
inactive: growth inhibition [1] 33% | inhibition [2] 33% | inhibition [3] 0% | outcome [5] | outcome [6] | outcome [7] | outcome [8]

COc1ccc(Br)cc1/C=C/C(=O)Nc1ccc(C2CCCN(C)C2)cc1 (stereo not given)
inactive: growth inhibition [1] 35% | inhibition [2] 18% | inhibition [3] -2% | outcome [5] | outcome [6] | outcome [7] | outcome [8]
active: growth inhibition [4] 100%

COc1ccc(-c2c(C(F)(F)F)nn(C)c2NC(=O)Nc2ccc(F)cc2F)cc1
active: growth inhibition [1] 99% | growth inhibition [4] 101%
inactive: inhibition [2] 8% | inhibition [3] -4% | outcome [5] | outcome [6] | outcome [7] | outcome [8]

Cc1cc(F)ccc1Nc1nc(N(C)c2ccccc2)c2cc(OCCN(C)C)ccc2n1
inactive: inhibition [2] 37% | inhibition [3] 3% | outcome [5] | outcome [6] | outcome [7] | outcome [8]
active: growth inhibition [1] 55% | growth inhibition [4] 94%

CCCN(CCC)CCCN(CCCN(CCC)CCC)c1cc(C)nc(Nc2ccc3cc(Br)ccc3c2)n1
inactive: inhibition [3] 1% | outcome [5] | outcome [6] | outcome [7] | outcome [8]
active: growth inhibition [1] 99% | inhibition [2] 99% | growth inhibition [4] 98%

CCOc1ccc(Nc2cc(C)nc(Nc3ccc(OCC)cc3)n2)cc1
active: growth inhibition [4] 101%
inactive: growth inhibition [1] 49% | inhibition [2] 3% | inhibition [3] 8% | outcome [5] | outcome [6] | outcome [7] | outcome [8]

Cc1cc(C(F)(F)F)n2nc(C3CCN(Cc4cc(C)c(O)c(C)c4)C3)cc2n1 (stereo not given)
active: growth inhibition [1] 99% | growth inhibition [4] 98%
inactive: inhibition [2] 34% | inhibition [3] 0% | outcome [5] | outcome [6] | outcome [7] | outcome [8]

COc1ccc(CCN(C)CCCOc2ccc(NC(=O)c3cccc4c(=O)c5ccccc5[nH]c34)cc2)cc1OC
inactive: growth inhibition [1] 45% | inhibition [3] 1% | outcome [5] | outcome [6] | outcome [7] | outcome [8]
active: inhibition [2] 80% | growth inhibition [4] 94%

CC(C)(C)c1ccc(CNC(=O)c2cc(CNC3CCNC3)ccc2O)cc1 (stereo not given)
inactive: growth inhibition [1] 1% | inhibition [2] 0% | inhibition [3] -6% | outcome [5] | outcome [6] | outcome [7] | outcome [8]
active: growth inhibition [4] 94%

CN(C)CCN(C)Cc1cccc(-c2ccc3c(Nc4cc(O)c(Cl)cc4F)ccnc3c2)c1
inactive: inhibition [2] 14% | inhibition [3] -5% | outcome [5] | outcome [6] | outcome [7] | outcome [8]
active: growth inhibition [1] 70% | growth inhibition [4] 101%

O=C(NCCN1CCCC1)c1ccc(-c2cccc(-c3nc4ccc(F)cc4[nH]3)c2)cc1
active: growth inhibition [4] 100%
inactive: growth inhibition [1] 2% | inhibition [2] 29% | inhibition [3] 1% | outcome [5] | outcome [6] | outcome [7] | outcome [8]

C=CCC(CC=C)N1C(=O)C(c2ccccc2)(c2ccccc2)N=C1N
active: growth inhibition [1] 97% | growth inhibition [4] 98%
inactive: inhibition [2] 35% | inhibition [3] -3% | outcome [5] | outcome [6] | outcome [7] | outcome [8]

O=C(NCCc1cccc(F)c1)c1ccc(N2CCN(c3ccncc3)CC2)cn1
inactive: growth inhibition [1] 7% | inhibition [2] 4% | inhibition [3] -3% | outcome [5] | outcome [6] | outcome [7] | outcome [8]
active: growth inhibition [4] 94%

CC(C)NCc1ccc(-c2cccc(-c3nc4ccccc4[nH]3)c2)cc1
inactive: growth inhibition [1] 34% | inhibition [2] 21% | inhibition [3] 0% | outcome [5] | outcome [6] | outcome [7] | outcome [8]
active: growth inhibition [4] 101%

Cc1[nH]c2ccc(C#N)cc2c(=O)c1Br
inactive: inhibition [2] 2% | inhibition [3] -1% | outcome [5] | outcome [6] | outcome [7] | outcome [8]
active: growth inhibition [1] 61% | growth inhibition [4] 91%

CC(C)Cc1nc(N2CCOCC2)c2nnn(Cc3ccccc3)c2n1
active: growth inhibition [1] 76% | growth inhibition [4] 98%
inactive: inhibition [2] 7% | inhibition [3] -2% | outcome [5] | outcome [6] | outcome [7] | outcome [8]

COc1ccc(CNC2Cc3ccccc3C2)cc1-c1ccc(S(=O)(=O)NCCN2CCCC2)s1
inactive: inhibition [3] 4% | outcome [5] | outcome [6] | outcome [7] | outcome [8]
active: growth inhibition [1] 100% | inhibition [2] 89% | growth inhibition [4] 101%

O=C(Nc1ccc(Cl)cc1)c1ccc(CN2CCCN(Cc3ccccc3)CC2)cc1
inactive: growth inhibition [1] 2% | inhibition [2] 46% | inhibition [3] 1% | outcome [5] | outcome [6] | outcome [7] | outcome [8]
active: growth inhibition [4] 96%

Nc1cccc(CNCc2ccc(-c3ccc(-c4nc5ccccc5[nH]4)s3)cc2)c1
active: growth inhibition [1] 93% | growth inhibition [4] 100%
inactive: inhibition [2] 12% | inhibition [3] 4% | outcome [5] | outcome [6] | outcome [7] | outcome [8]

Cc1[nH]c(C)c(-c2ccc(CCc3ccc(F)cc3F)cc2)c(=O)c1Cl
inactive: inhibition [2] 5% | inhibition [3] -4% | outcome [5] | outcome [6] | outcome [7] | outcome [8]
active: growth inhibition [1] 97% | growth inhibition [4] 98%

COCCn1c(Sc2ccc(C#N)c([N+](=O)[O-])c2)nnc1-c1ccc(N(C)C)cc1
inactive: inhibition [2] 2% | inhibition [3] -6% | outcome [5] | outcome [6] | outcome [7] | outcome [8]
active: growth inhibition [1] 66% | growth inhibition [4] 89%

O=C(C1CCCCC1)N1CCOC(CCN2CCC(c3ccccc3)CC2)(c2ccc(Cl)c(Cl)c2)C1 (stereo not given)
active: growth inhibition [1] 86% | growth inhibition [4] 92%
inactive: inhibition [2] 6% | inhibition [3] 6% | outcome [5] | outcome [6] | outcome [7] | outcome [8]

CCC(CC)n1c(COC)cc2c3c(N)nc(N)nc3ccc21
active: inhibition [2] 71% | growth inhibition [4] 95%
inactive: growth inhibition [1] 0% | inhibition [3] -4% | outcome [5] | outcome [6] | outcome [7] | outcome [8]

O=C(/C=C/c1ccc(I)cc1)NCCCCCN1CCC(c2c[nH]c3ccccc23)CC1
active: growth inhibition [4] 95%
inactive: growth inhibition [1] 2% | inhibition [2] 43% | inhibition [3] -4% | outcome [5] | outcome [6] | outcome [7] | outcome [8]

CN1CCC(N(Cc2ccc(-c3ccc(Cl)cc3)cc2)C(=O)Cn2c(CCc3cccc(F)c3F)cc(=O)c3ccccc32)CC1
active: growth inhibition [1] 88% | inhibition [2] 93% | growth inhibition [4] 97%
inactive: inhibition [3] -3% | outcome [5] | outcome [6] | outcome [7] | outcome [8]

COc1ccc(-n2nc(C)cc2C(=O)NCc2ccc(-c3c(C)noc3C)cc2)cc1
inactive: inhibition [2] 3% | inhibition [3] 3% | outcome [5] | outcome [6] | outcome [7] | outcome [8]
active: growth inhibition [1] 92% | growth inhibition [4] 101%
